POLI inh: inhibitors of human DNA polymerase iota | Pol iota fluorescent replication assay, 10 min | AID 588590 | hit rate 1% among 390,000 | Q9UNA4 | Potency, µM (titrated, usually from 115 µM), for inactives: at the highest dose activity, negative = inhibition, hits mostly inhibitors; note: potency is the fitted concentration of half-maximal effect
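Pol iota at 10 nM preincubated 15 min with compounds at room temperature; reaction started with fluorescent substrate, 50 nM final. Fluorescence read kinetically at 0 and 10 min; buffer-only wells as negative control.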
Pol eta inh: inhibitors of human DNA polymerase eta | Q9Y253 | recombinant Pol eta, fluorescent DNA replication assay | Potency, µM (doses to about 114 µM), for inactives: at the top dose activity change, negative = inhibition, most hits filed as inhibitors | hit rate 1.2% among 390,000 | AID 588591; note: potency is the fitted concentration of half-maximal effect; % is set by controls: 0 for no effect and ±100 for the full control effect
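Pol eta (10 nM) was preincubated with compounds for 15 min at room temperature, after which fluorescent replication substrate (50 nM final) was added to start the reaction. Fluorescence was read kinetically at 0 and 10 min.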
12-LOX inh: blocks human arachidonate 12S-lipoxygenase | P18054 | purified 12hLO, xylenol orange hydroperoxide absorbance | Potency, µM (doses to about 108 µM), for the others: at the highest dose activity change, negative = inhibition, most hits filed as inhibitors | hit rate 1.1% among 580,000; note: potency is the fitted concentration of half-maximal effect; % is set by controls: 0 for no effect and ±100 for the full control effect
Target sequence (P18054 whole entry, looked up): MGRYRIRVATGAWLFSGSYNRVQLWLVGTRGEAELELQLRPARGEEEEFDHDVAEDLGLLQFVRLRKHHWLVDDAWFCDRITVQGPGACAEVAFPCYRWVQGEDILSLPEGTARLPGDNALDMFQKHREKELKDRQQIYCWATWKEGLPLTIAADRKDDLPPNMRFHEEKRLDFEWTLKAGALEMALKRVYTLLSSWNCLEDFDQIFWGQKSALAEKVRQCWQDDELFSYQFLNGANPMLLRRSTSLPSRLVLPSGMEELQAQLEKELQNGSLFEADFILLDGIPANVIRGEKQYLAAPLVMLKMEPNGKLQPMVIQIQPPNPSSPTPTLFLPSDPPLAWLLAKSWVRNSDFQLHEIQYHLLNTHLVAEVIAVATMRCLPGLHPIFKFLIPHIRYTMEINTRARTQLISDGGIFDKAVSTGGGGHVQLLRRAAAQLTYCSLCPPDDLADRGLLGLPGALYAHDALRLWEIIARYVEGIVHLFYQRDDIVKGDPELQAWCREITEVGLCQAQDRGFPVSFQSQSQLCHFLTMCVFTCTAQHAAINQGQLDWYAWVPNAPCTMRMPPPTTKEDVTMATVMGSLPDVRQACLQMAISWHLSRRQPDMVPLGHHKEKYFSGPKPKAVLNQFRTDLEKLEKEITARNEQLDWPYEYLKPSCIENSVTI
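Purified human 12hLO (150 nM final) in 25 mM Hepes, 0.01% Triton X-100, pH 7.0 was preincubated 15 min at room temperature with compound. Then 40 uM arachidonic acid was added, 30 min. Hydroperoxide was read by Fe-XO absorbance ratio 573/405 nm.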
POLK inh: DNA polymerase kappa (human) inhibition. Potency, µM (series often up to 107 µM), for the others: at the highest dose activity, negative = inhibition, actives largely listed as inhibitors. AID 588579. Q9UBT6. hit rate 0.53% among 400,000. purified Pol kappa, fluorescent DNA synthesis assay, 10 min; note: potency is the fitted concentration of half-maximal effect; % is set by controls: 0 for no effect and ±100 for the full control effect
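Fluorescent qHTS in 1536-well format: enzyme (10 nM) and compound sat 15 min at room temperature before 50 nM substrate (final) was added. Signal taken at 0 and 10 min; no-enzyme buffer wells were negative controls.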
Pol beta inh: blocks human DNA polymerase beta activity. P06746. Pol beta primer extension/strand displacement, fluorescence kinetic. Potency, µM (top dose mostly 114 µM), inactives show at the highest dose activity change, negative = inhibition, most hits filed as inhibitors. hit rate 1.3% among 340,000; note: potency is the fitted concentration of half-maximal effect; % is set by controls: 0 for no effect and ±100 for the full control effect
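Homogeneous kinetic assay of primer extension and strand displacement by 10 nM Pol beta, preincubated 15 min at room temperature with compound before 50 nM substrate (final) was added. Read at 0 and 10 min; four-parameter Hill fit.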
PI5P4Ka inh: PI5P4K alpha (human) kinase inhibition; AID 652105; PI5P4Kalpha enzyme, ADP-Glo luminescence, 60 min; stronger effect = lower value; hit rate 1.2% among 330,000; P48426; max response, %; active = max response of -50% or lower; inconclusive = between -30% and -50%; inactive = -30% or higher; note: value at the top dose of about 77 µM; % is set by controls: 0 for no effect and ±100 for the full control effect
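Luminescence from ADP-Glo served as readout of PI5P4Kalpha activity in a qHTS format. Reaction: enzyme, substrate, compound, ATP at 5 microM final, 60 min at RT.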
* hit, by the source's call; ? = inconclusive; . = not tested or not shown; ! = not active in a repeat; [ ] = remark or other dose. Shown are actives, neighbours in structure and some others; about 2.9% of the full set was active somewhere. Unless noted, calls come from the whole dose curve; as a rule, active = well fitted inhibition curve with a large enough effect; inconclusive = small, poorly fitted or top-dose-only effect, or another doubt; inactive = no such curve, though single readings can be large or run the other way.

SMILES	POLI inh	Pol eta inh	12-LOX inh	POLK inh	Pol beta inh	PI5P4Ka inh
Cc1ccc(C)n1C1C(=O)N(Cc2ccc(C(C)C)cc2)c2ccc(F)cc21 (configuration not stated)	.	.	35µM*	.	.	.
Oc1ccc(-c2nc(=S)[nH][nH]2)cc1	14%	-6%	?	-3%	-2%	?
NNc1ccccc1C(F)(F)F	69%	4%	?	-3%	20µM*	3
CCC(=O)N1CCN(c2ccc(NC(=S)NC(=O)c3ccc(OC)c([N+](=O)[O-])c3)cc2)CC1	24%	-3%	0%	-6%	-1%	6
CCc1cc(=O)oc2cc(OCC(=O)NCCC#N)ccc12	.	.	14%	.	.	.
N#C/C(=C/c1ccccc1)C(=O)Nc1ccc(N2CCOCC2)cc1	.	.	2.5µM*	.	.	.
COc1ccccc1CNC(=O)c1oc2ccc3c(c2c1C)C(=O)CC(C)(C)O3	89µM*	.	-7%	-19%	2%	.
CC1Cc2ccccc2N1C(=O)Cn1c(=O)c2c(ncn2C2CCCC2)n(Cc2ccccc2)c1=O (configuration not stated)	.	.	9%	.	.	.
CCCCNc1oc(/C=C/c2cccs2)nc1C#N	.	.	24%	.	.	.
O=C(NC(=S)Nc1ccc(Cl)c(C(=O)O)c1)c1ccc(OCc2ccccc2)cc1	38%	-15%	3.5µM*	7%	-22%	-24
Cc1cc(C)c(NC(=O)CN2CCN(c3ccccc3)CC2)c(Cl)c1	.	.	7%	.	.	.
CCC(C)NC(=O)COC(=O)c1ccc(C)c(C)c1 (configuration not stated)	.	.	0%	.	.	.
COc1ccc(S(=O)(=O)N(CC(=O)O)c2ccccc2)cc1	100µM*	-6%	?	-24%	15%	.
COc1cccc(F)c1-c1ccc(COc2ccc3c(cnn3CCC(=O)O)c2)cc1	.	.	22µM*	.	.	.
COc1ccc(-c2ccc(SCC(=O)Nc3cccc(C(C)=O)c3)nn2)cc1OC	28µM*	?	-16%	?	16µM*	-3
O=S(=O)(c1cccs1)N1CCC[C@@H]1c1noc2ccccc12	.	.	-2%	.	.	.
COc1ccc(-c2ccc(/C=C3/C(=N)N4C(C)=CSC4=NC3=O)o2)c([N+](=O)[O-])c1	18µM*	?	?	?	?	-10
C=CC1=C(C)C2=NC1=CC1=NC(=CC3=NC(=CC4=NC(=C2)C(C)=C4CCC(=O)O)C(CCC(=O)O)=C3C)C(C=C)=C1C.[Zn]	.	.	?	3.5µM*	.	.
COc1ccc(-c2cc(C[C@@H]3CC[C@H](O)[C@@H](CN(Cc4cccc(OC)c4)Cc4cccc(OC)c4)O3)no2)cc1	.	.	18%	.	.	.
CCc1ccc(NC(=O)CSc2nc(NS(=O)(=O)c3ccccc3)cc(=O)[nH]2)cc1	29%	-21%	?	-7%	20µM*	0
CCOC(=O)C(=NC(C)CC)NNc1ccc(Br)cc1 (configuration not stated)	24%	-14%	28µM*	-8%	2%	25
Cc1cc(Cl)ccc1OCc1n[nH]c(=S)n1C1CCCCC1	0%	-19%	?	-19%	-2%	-5
COc1ccc(OC)c2c1C(=O)C(Cl)=C(Cl)C2=O	69%	-16%	?	-5%	25%	-102*
O=C(CN1CCC(Cc2ccccc2)CC1)N1CCc2ccccc2C1	103%	-11%	1µM*	-23%	0%	-11
Cc1ccc(Nc2ccc(N3CCN(S(=O)(=O)c4ccc(Cl)c(Cl)c4)CC3)nn2)cc1	.	.	0%	.	.	.
SMILES	POLI inh	Pol eta inh	12-LOX inh	POLK inh	Pol beta inh	PI5P4Ka inh
Cc1ccc(C(=O)NCc2nnc3cc(-c4nc(C5CC5)no4)ccn23)cc1F	.	.	-6%	.	.	.
O=C(Cc1cccs1)OCC(=O)c1ccccc1	.	.	40µM*	.	.	.
CN1/C(=C\C(=O)C(F)F)C(C)(C)c2ccccc21	4%	-15%	10%	-6%	-2%	7
O=C(O)c1csc(N/N=C/c2ccc(Br)cc2)n1	-2%	-9%	35µM*	-17%	-1%	-30
Nc1nnc(SCc2ccccc2)n1-c1ccccc1	13%	-6%	-1%	-19%	-1%	0
Cc1cc2nc3ccc(=[N+](C)C)cc-3sc2cc1N	18µM*	?	.	-32%	8.9µM*	-18
Cc1c(C(=O)NN2CCCCC2)nn(-c2ccc(Cl)cc2Cl)c1-c1ccc(Cl)cc1	.	.	24µM*!	-11%[60.1 µM]	.	.
O=S(=O)(c1ccc(Oc2ccc(-c3nnco3)cc2)nc1)N1CCC(Cc2ccccc2)CC1	-6%	45µM*	-25%	-15%	?	1
Cc1ccccc1NC(=O)Cn1nnc(S(=O)(=O)c2ccc(C(C)(C)C)cc2)c1N	?	1%	6%[57.4 µM]	-32%	32µM*	-11
O=S(=O)(/N=C(/NC(=S)Nc1ccccc1)c1ccccc1)c1ccc(Cl)cc1	2%	-7%	40µM*	-3%	18%	-20
CC(C)(C)C(=O)/C=c1/[nH]c(=O)/c(=C/c2c(F)cccc2F)s1	.	.	11%	.	.	.
C/C(=N\NC(=O)c1ccccc1O)c1cccc(NC(=O)c2ccccc2)c1	-3%	-1%	-1%	6%	3%	-11
COc1ccccc1-c1cc(C(=O)N/N=C/c2ccc(C)o2)c2ccccc2n1	-3%	-10%	0%	-4%	?	-10
CC(C)(C)NC(=S)NC(=O)C12CCC3CC(CC(C3)C1)C2	0%	11%	32µM*	5%	-15%	4
O=c1nc(Nc2ccccc2)sc2ccc([N+](=O)[O-])cc12	0%	16µM*	0%	-12%	?	2
Cc1ccc(C(=O)Sc2cccccc2=O)cc1	?	-14%	?	-17%	40µM*	-27
Cc1ccc(NC(=O)CSc2nc3cc([N+](=O)[O-])ccc3o2)cc1C	.	.	40µM*	.	.	.
C=C(C)Cn1c(SC)nc2c1c(=O)n(C)c(=O)n2C	.	.	6%	.	.	.
CC(=O)N1CCN(c2nc(-c3ccco3)c3c(c2C#N)CC(C)(C)SC3)CC1	1%	?	35µM*!	-17%	-3%	-24
CC(C)(C)c1nc(CC(=O)NCCCN2CCCC2)cs1	.	.	-1%	.	.	.
O=c1c(C/C=C/c2ccccc2)c(O)nc2n1CCCS2	?	3%	0%	-19%	26%	-24
